These results are taken from ChEMBL document CHEMBL2218924, “A broad activity screen in support of a chemogenomic map for kinase signalling research and drug discovery” (Biochem J, 2013).

Test [1] deals with Death-associated protein kinase 1 (Homo sapiens) (UniProt P53355). Particulars: at 1 µM.
For test [2] the target is unchanged. Conditions: at 10 µM.
The target in test [3] is Death-associated protein kinase 2 (Homo sapiens) (UniProt Q9UIK4). Particulars: at 1 µM.
For test [4] the target is unchanged. Conditions: at 10 µM.
In test [5] the target is T1, Serine/threonine-protein kinase DCLK2 (Homo sapiens) (UniProt Q8N568).
T1 sequence (whole entry): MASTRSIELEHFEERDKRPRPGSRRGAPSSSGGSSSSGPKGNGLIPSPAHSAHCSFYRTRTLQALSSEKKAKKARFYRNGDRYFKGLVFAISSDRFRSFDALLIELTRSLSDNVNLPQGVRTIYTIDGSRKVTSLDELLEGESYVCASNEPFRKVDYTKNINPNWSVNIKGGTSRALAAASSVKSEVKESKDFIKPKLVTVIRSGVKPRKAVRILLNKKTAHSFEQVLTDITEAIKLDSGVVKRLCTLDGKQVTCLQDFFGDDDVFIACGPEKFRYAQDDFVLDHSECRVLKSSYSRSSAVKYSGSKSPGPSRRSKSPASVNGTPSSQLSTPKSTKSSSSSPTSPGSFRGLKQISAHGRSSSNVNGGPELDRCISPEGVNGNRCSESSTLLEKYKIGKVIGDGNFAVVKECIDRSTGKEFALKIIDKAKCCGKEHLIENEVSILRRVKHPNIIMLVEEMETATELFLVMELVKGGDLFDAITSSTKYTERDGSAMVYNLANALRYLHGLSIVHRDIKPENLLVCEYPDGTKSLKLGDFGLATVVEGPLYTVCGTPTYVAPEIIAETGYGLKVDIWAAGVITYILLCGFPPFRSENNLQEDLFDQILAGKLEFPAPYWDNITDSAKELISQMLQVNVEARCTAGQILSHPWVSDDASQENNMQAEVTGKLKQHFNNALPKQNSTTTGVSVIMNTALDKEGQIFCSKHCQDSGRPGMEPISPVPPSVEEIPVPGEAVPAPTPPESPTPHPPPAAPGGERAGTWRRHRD
Particulars: at 1 µM.

The target in test [6] is T1, Serine/threonine-protein kinase DCLK2 (Homo sapiens). Particulars: at 10 µM.
The target of test [7] is T2, Discoidin domain-containing receptor 2 (Homo sapiens) (UniProt Q16832).
T2 sequence (whole entry): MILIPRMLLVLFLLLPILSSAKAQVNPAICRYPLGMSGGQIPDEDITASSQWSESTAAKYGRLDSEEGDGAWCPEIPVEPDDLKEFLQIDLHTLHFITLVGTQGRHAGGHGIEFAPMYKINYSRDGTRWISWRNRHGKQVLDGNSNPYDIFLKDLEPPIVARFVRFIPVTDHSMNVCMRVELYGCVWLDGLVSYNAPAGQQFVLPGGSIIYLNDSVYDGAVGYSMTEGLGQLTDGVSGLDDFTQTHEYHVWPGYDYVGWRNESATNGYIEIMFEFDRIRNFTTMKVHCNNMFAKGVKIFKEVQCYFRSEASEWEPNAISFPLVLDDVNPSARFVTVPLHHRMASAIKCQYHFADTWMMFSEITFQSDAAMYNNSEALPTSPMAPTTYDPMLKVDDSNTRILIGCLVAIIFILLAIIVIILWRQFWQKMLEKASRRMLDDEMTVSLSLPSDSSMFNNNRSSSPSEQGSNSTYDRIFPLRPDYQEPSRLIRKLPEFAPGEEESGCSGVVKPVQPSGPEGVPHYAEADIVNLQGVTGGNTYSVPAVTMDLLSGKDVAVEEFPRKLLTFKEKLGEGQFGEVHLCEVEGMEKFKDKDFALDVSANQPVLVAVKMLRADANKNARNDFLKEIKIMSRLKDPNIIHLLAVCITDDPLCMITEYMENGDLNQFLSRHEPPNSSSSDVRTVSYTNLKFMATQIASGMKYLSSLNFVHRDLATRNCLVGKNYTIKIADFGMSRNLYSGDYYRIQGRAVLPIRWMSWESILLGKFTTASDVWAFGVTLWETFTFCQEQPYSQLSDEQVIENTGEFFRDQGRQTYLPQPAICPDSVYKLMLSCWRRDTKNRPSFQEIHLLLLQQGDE
Conditions: at 1 µM.

The target in test [8] is T2, Discoidin domain-containing receptor 2 (Homo sapiens). Conditions: at 10 µM.
In test [9] the target is T3, Myotonin-protein kinase (Homo sapiens) (UniProt Q09013).
T3 sequence (whole entry): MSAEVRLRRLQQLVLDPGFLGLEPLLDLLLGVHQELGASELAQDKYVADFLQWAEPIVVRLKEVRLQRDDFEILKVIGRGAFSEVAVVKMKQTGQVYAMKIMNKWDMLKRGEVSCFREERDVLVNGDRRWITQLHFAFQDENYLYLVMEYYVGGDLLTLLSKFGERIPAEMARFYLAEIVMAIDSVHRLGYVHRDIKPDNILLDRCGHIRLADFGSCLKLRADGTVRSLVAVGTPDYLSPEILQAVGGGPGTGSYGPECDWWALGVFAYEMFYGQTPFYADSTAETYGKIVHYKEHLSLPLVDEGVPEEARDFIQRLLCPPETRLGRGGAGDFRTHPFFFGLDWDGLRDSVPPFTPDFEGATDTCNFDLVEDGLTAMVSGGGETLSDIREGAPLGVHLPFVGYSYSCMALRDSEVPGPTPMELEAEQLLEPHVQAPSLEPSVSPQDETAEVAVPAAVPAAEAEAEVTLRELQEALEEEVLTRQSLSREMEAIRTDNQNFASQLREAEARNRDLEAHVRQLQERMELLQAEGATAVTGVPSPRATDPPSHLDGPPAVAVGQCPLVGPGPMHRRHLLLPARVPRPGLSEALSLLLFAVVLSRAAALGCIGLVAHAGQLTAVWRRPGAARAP
Particulars: at 1 µM.

The target in test [10] is T3, Myotonin-protein kinase (Homo sapiens). Particulars: at 10 µM.

In general, residual activity refers to the signal under treatment as a percentage of the control signal.

Death-associated protein kinase 1 (Homo sapiens), sequence (P53355 whole entry, looked up): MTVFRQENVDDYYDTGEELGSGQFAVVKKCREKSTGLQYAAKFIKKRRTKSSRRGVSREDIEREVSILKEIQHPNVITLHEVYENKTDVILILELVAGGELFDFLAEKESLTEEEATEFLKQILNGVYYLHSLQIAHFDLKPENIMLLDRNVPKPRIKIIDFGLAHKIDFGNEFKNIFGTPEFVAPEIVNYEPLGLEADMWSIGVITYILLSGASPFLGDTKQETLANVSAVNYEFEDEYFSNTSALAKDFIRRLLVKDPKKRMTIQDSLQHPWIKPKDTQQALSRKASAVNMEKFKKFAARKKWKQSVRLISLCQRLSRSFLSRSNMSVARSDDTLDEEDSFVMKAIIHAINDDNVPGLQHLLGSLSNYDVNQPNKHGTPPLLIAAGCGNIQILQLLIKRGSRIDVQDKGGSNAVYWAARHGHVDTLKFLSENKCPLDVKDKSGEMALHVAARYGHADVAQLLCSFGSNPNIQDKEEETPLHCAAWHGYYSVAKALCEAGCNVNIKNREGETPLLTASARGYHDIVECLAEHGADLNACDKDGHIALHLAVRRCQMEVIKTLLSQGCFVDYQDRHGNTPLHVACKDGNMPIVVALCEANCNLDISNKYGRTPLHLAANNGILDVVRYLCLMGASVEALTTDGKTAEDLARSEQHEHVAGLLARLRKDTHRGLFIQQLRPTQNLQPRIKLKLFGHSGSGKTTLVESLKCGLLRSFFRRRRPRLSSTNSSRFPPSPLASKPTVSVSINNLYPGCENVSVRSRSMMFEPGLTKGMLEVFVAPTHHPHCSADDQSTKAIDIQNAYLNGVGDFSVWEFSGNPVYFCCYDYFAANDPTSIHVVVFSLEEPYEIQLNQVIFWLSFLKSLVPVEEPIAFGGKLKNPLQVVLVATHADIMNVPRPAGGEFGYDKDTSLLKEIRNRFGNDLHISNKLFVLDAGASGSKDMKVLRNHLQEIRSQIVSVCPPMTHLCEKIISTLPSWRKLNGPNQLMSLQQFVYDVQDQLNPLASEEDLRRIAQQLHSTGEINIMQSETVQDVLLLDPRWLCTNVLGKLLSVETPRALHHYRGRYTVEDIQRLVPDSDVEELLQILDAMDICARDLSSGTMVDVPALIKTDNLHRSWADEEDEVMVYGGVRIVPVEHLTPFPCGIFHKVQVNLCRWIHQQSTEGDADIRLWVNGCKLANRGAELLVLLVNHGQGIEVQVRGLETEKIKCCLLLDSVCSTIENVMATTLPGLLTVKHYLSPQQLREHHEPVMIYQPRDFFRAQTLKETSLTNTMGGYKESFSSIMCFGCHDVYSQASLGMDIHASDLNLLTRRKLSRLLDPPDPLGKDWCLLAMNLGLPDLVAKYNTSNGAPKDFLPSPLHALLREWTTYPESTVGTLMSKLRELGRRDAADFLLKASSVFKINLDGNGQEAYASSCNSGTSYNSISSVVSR
Death-associated protein kinase 2 (Homo sapiens), sequence (Q9UIK4 whole entry, looked up): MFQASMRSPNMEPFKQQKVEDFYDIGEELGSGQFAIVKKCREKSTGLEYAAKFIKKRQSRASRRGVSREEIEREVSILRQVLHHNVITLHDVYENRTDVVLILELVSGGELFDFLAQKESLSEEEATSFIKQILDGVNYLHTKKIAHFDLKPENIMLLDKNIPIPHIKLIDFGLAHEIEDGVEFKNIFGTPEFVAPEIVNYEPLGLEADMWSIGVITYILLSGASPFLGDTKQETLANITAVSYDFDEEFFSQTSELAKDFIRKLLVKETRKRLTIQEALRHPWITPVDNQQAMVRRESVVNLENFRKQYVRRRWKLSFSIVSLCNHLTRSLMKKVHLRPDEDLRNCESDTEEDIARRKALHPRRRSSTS

For `CCc1nc(-c2ccc(OC)cc2)[nH]c1-c1ccncc1`, the results for the residual activity in test [1] and in test [2] were 101% and 100%, respectively.

Turning to `COc1cc2ncnc(Nc3ccc(OCc4ccccc4)cc3)c2cc1OC`, the residual activity was 94% in test [1]; 100% in test [2]; 104% in test [3]; 112% in test [4]; 89% in test [5]; 112% in test [6]. Besides, the residual activity in [7] was found to be 108%; in test [8], 93%; in test [9], 105%; in [10] it was 103%.

`O=C1Nc2cc(Br)ccc2/C1=C1/Nc2ccccc2/C1=N\O`: in test [1], the residual activity is 80%.

Turning to `COc1ccc2c(c[n+](C)c3c4cc5c(cc4ccc23)OCO5)c1OC`, the residual activity in test [1] worked out at 94%; in [2] it was 71%; in [3] it was 99%; in [4] it was 91%; in test [5] it was 98%; in test [6] it was 90%. The figures for the residual activity in [9] and in test [10] were 111% and 126%, respectively.

`O=[N+]([O-])/C=C/c1ccc2c(c1)OCO2`: the residual activity in test [1] turned out to be 85%; in [2], 90%; in test [3] it was 95%; in test [4] it was 127%; in test [5], 63%; in test [6] it was 68%. The residual activity was determined as 100% in [7], 97% in [8], 137% in test [9] and 134% in test [10].

In the case of `Cc1nc(-c2ccccc2)c(-c2ccncc2)o1`, the residual activity in [1] was found to be 81%.

Take `O=C1NC(=O)c2c1c1c3ccccc3n3c1c1c2c2ccccc2n1C1CCC3O1`: the residual activity in [1] was found to be 49%; in test [2] it was 60%; in test [3], 54%; in test [4], 20%; in test [7] it was 77%; in test [8], 81%.

Turning to `CC(C)(C)c1cc(C=C(C#N)C#N)cc(Br)c1O`, the residual activity is 101% in [1]; 104% in test [3]; 103% in test [4]; 109% in test [5]; 115% in test [7]; 98% in [9]. The residual activity in [10] turned out to be 107%.

In the case of `COC(=O)[C@@]1(O)C[C@H]2O[C@]1(C)n1c3ccccc3c3c4c(c5c6ccccc6n2c5c31)C(=O)NC4`, the residual activity in [1] is 48%; in [2], 10%; in test [3], 12%; in test [4] it was -3%; in [5], 75%; in test [6], 41%. Moreover, the residual activity in test [7] amounted to 56%; in [8] it was 17%; in [9] it was 116%; in test [10], 65%.

Turning to `COc1ccc(Cl)cc1NC(=O)Nc1cc(C)nc2ccccc12`, in [1], the residual activity was found to be 94%.

As for `CC[n+]1c(/C=C/N(C)c2ccccc2)n(-c2ccccc2)c2ccc(-c3nc4ccccc4s3)cc21`, the residual activity in test [1] amounted to 79%.

Regarding `C[S+]([O-])c1ccc(-c2nc(-c3ccc(F)cc3)c(-c3ccncc3)[nH]2)cc1` (stereo not drawn), the residual activity in test [1] was determined as 85%; in test [2] it was 84%; in test [3] it was 90%; in test [4], 103%; in [5], 132%; in [6], 111%. Moreover, the residual activity was 94% in [7], 46% in test [8], 122% in test [9] and 102% in test [10].

For `COc1ccc(C(=O)Nc2sc3c(c2C(N)=O)CCCC3)cc1OC`, in [1], the residual activity is 93%.

On to `CC(C)[C@H](CO)Nc1nc(Nc2cccc(Cl)c2)c2ncn(C(C)C)c2n1`, for which the residual activity in [1] stood at 87%; in test [5], 128%; in [6] it was 139%; in test [7], 91%; in test [8], 92%; in test [9], 98%. For the same molecule, in [10], the residual activity is 89%.

With `COc1ccc(S(=O)(=O)N(CCO)c2ccccc2CN(C)C/C=C/c2ccc(Cl)cc2)cc1`, the residual activity in test [1] turned out to be 86%.

For `c1cc(-c2cnn3cc(-c4ccc(OCCN5CCCCC5)cc4)cnc23)ccn1`, the residual activity in test [1] is 76%; in [2], 84%; in test [5], 124%; in [6], 76%; in [8] it was 69%; in test [10] it was 80%.

`O=c1[nH]c2ccccc2n1C1CCN(Cc2ccc(-c3nc4cc5[nH]cnc5cc4nc3-c3ccccc3)cc2)CC1`: the residual activity was 93% in [1]; 95% in test [2]; 98% in test [3]; 78% in test [4]; 87% in [5]; 98% in test [6]. Besides, the residual activity in [7] was determined as 109%; in test [8] it was 85%; in [9], 133%; in [10], 143%.

For `CCn1cnc2c(Nc3cccc(Cl)c3)nc(N[C@@H]3CCCC[C@@H]3N)nc21`, the residual activity in test [1] came out at 96%; in test [2], 85%; in [3], 92%; in test [4], 76%; in test [5] it was 124%; in test [6] it was 67%. Besides, the residual activity was found to be 78% in test [8], 123% in test [9] and 80% in [10].

As to `COc1ccc(OC)c2c(=S)c3ccccc3[nH]c12`, in test [1], the residual activity worked out at 95%.

Regarding `CC(C)[C@H](CO)Nc1nc(Nc2cc(N)cc(Cl)c2)c2ncn(C(C)C)c2n1`, the residual activity in test [1] turned out to be 92%.

Regarding `COc1ccc2c(c1)/C(=C/c1cnc[nH]1)C(=O)N2`, the results for the residual activity in [1], in test [2] and in test [4] were 100%, 97% and 51%, respectively.

Take `NC(=O)c1ccc(-c2nc(-c3ccc4c(c3)OCCO4)c(-c3ccccn3)[nH]2)cc1`: the residual activity in test [1] turned out to be 86%.

Turning to `COc1cc(OC)c(/C=C2\C(=O)Nc3ccccc32)c(OC)c1`, the residual activity in [1] was 84%; in [2] it was 81%; in test [3] it was 100%; in test [4], 95%; in [7], 97%; in test [8] it was 90%.

For the molecule `O=C1NC(=O)c2c1c1c3ccccc3[nH]c1n1cncc21`, the residual activity in test [1] is 57%.

For `O=C1Nc2ccc3ncsc3c2/C1=C/c1c[nH]cn1`, the residual activity stood at 85% in test [1]; 63% in [2]; 71% in test [3]; 32% in [4]; 55% in test [5]; 17% in [6]. Further, the residual activity in test [7] was determined as 113%; in test [8] it was 82%; in test [9], 120%; in [10], 105%.

Turning to `N/C(=N\[N+](=O)[O-])N/N=C\c1ccc(-c2cccc([N+](=O)[O-])c2)o1`, the residual activity in test [1] was 93%; in test [2] it was 89%; in [7] it was 100%; in test [8] it was 99%; in test [9], 98%; in test [10], 84%.

With `Oc1cccc(-c2nc(N3CCOCC3)c3oc4ncccc4c3n2)c1`, in [1], the residual activity was 99%.

With `O=C1c2ccccc2-c2nc3nnnn3nc21`, the residual activity in test [3] came to 101%; in test [4], 114%; in [9] it was 127%; in test [10], 148%.

On to `NC(=O)c1ccc2[nH]c(-c3ccc(Oc4ccc(Cl)cc4)cc3)nc2c1`, for which the residual activity in [1] came to 93%.

In the case of `O=C1C(Cl)=C(N2C(=O)CCC2=O)C(=O)c2ccccc21`, the residual activity in test [1] is 91%.

`CO[C@@H]1[C@H](N(C)C(=O)c2ccccc2)C[C@H]2O[C@]1(C)n1c3ccccc3c3c4c(c5c6ccccc6n2c5c31)C(=O)NC4`: the residual activity in test [1] came to 63%.
